Data reported in publication PMC11006913.

How the values were obtained:
Experiment in all cases: PBM; 200 nM protein, PBS
Conditions in all cases: dsDNA, one strand shown
VENTX = target: T1, VENTX (Homo sapiens, UniProt O95231 78-163, R121Q)
T1 sequence: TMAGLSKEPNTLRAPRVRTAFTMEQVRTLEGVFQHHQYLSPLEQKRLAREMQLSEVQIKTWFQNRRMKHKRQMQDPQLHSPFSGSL

HOXA4 [1] = target: HOXA4 (Homo sapiens, UniProt Q00056 201-287, W262R)
HOXA7 [2] = target: HOXA7 (Homo sapiens, UniProt P31268 116-202)
ALX4 [3] = target: ALX4 (Homo sapiens, UniProt Q9H161 200-286)
ALX4 (Homo sapiens, UniProt Q9H161 200-286), sequence (Q9H161 200-286): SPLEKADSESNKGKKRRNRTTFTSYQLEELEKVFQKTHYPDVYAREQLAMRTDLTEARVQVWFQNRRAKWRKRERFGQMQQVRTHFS

PRRX1 [4] = target: PRRX1 (Homo sapiens, UniProt P54821 80-166, F113S)
PRRX1 (Homo sapiens, UniProt P54821 80-166, F113S), sequence (P54821 80-166 F113S): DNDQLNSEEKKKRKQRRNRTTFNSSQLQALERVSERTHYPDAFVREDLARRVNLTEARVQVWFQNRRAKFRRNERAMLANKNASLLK

HOXB6 [5] = target: HOXB6 (Homo sapiens, UniProt P17509 132-218, K202E)
HOXB6 (Homo sapiens, UniProt P17509 132-218, K202E), sequence (P17509 132-218 K202E): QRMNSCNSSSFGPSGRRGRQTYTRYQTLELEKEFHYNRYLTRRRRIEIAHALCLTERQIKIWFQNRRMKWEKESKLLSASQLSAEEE

ALX4 [6] = target: ALX4 (Homo sapiens, UniProt Q9H161 200-286, Q225E)
ALX4 (Homo sapiens, UniProt Q9H161 200-286, Q225E), sequence (Q9H161 200-286 Q225E): as the sequence (Q9H161 200-286) above, with Q26E counted along it

HOXA2 = HOXA2 (Homo sapiens, UniProt O43364 129-215, R185T)
HOXA2, sequence (O43364 129-215 R185T): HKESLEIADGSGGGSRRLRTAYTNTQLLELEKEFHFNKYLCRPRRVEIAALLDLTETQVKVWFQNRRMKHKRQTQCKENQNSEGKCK

ALX1 [7] = target: ALX1 (Homo sapiens, UniProt Q15699 118-204, L144V)
ALX1 (Homo sapiens, UniProt Q15699 118-204, L144V), sequence (Q15699 118-204 L144V): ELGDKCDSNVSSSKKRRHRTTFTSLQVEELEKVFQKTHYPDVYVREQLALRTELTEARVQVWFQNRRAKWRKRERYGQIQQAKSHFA

ALX1 [8] = target: ALX1 (Homo sapiens, UniProt Q15699 118-204, L144R)
ALX1 (Homo sapiens, UniProt Q15699 118-204, L144R), sequence (Q15699 118-204 L144R): as the sequence (Q15699 118-204 L144V) above, with V27R counted along it

HOXA4 [9] = target: HOXA4 (Homo sapiens, UniProt Q00056 201-287)
HOXA4 (Homo sapiens, UniProt Q00056 201-287), sequence (Q00056 201-287): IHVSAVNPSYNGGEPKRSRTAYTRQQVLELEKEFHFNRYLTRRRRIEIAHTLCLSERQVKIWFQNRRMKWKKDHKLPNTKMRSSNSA

MSX2 = MSX2 (Homo sapiens, UniProt P35548 130-214)
MSX2, sequence (P35548 130-214): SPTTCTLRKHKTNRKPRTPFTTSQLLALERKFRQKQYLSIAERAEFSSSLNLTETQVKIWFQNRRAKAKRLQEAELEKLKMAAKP

VAX1 [10] = target: VAX1 (Homo sapiens, UniProt Q5SQQ9 86-172, T142I)
VAX1 (Homo sapiens, UniProt Q5SQQ9 86-172, T142I), sequence (Q5SQQ9 86-172 T142I): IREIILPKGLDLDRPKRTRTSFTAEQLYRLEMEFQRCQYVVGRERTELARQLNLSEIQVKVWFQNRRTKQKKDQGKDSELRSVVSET

HOXA7 [11] = target: HOXA7 (Homo sapiens, UniProt P31268 116-202, W177C)
HOXA7 (Homo sapiens, UniProt P31268 116-202, W177C), sequence (P31268 116-202 W177C): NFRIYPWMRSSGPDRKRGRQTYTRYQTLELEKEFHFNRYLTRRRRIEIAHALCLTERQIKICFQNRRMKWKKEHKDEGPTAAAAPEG

ALX1 [12] = target: ALX1 (Homo sapiens, UniProt Q15699 118-204)
ALX1 (Homo sapiens, UniProt Q15699 118-204), sequence (Q15699 118-204): as the sequence (Q15699 118-204 L144V) above, with V27L counted along it

HOXA4 [13] = target: HOXA4 (Homo sapiens, UniProt Q00056 201-287, W262F)
HOXA4 (Homo sapiens, UniProt Q00056 201-287, W262F), sequence (Q00056 201-287 W262F): as the sequence (Q00056 201-287) above, with W62F counted along it

PRRX1 [14] = target: PRRX1 (Homo sapiens, UniProt P54821 80-166)
PRRX1 (Homo sapiens, UniProt P54821 80-166), sequence (P54821 80-166): as the sequence (P54821 80-166 F113S) above, with S34F counted along it

VAX1 [15] = target: VAX1 (Homo sapiens, UniProt Q5SQQ9 86-172, K157R)
VAX1 (Homo sapiens, UniProt Q5SQQ9 86-172, K157R), sequence (Q5SQQ9 86-172 K157R): as the sequence (Q5SQQ9 86-172 T142I) above, with I57T, K72R counted along it

HOXB6 [16] = target: HOXB6 (Homo sapiens, UniProt P17509 132-218)
HOXB6 (Homo sapiens, UniProt P17509 132-218), sequence (P17509 132-218): as the sequence (P17509 132-218 K202E) above, with E71K counted along it

NKX2-5 = NKX2-5 (Homo sapiens, UniProt P52952 125-210)
NKX2-5, sequence (P52952 125-210): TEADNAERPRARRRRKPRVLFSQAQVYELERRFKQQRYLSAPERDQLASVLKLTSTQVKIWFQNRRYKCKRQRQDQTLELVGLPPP

HOXA4 (Homo sapiens, UniProt Q00056 201-287, W262R), sequence (Q00056 201-287 W262R): as the sequence (Q00056 201-287) above, with W62R counted along it
HOXA7 (Homo sapiens, UniProt P31268 116-202), sequence (P31268 116-202): as the sequence (P31268 116-202 W177C) above, with C62W counted along it

Sequence	binding signal (VENTX)	binding signal (HOXA4 [1])	binding signal (HOXA7 [2])	binding signal (ALX4 [3])	binding signal (PRRX1 [4])	binding signal (HOXB6 [5])	binding signal (ALX4 [6])	binding signal (HOXA2)	binding signal (ALX1 [7])	binding signal (ALX1 [8])	binding signal (HOXA4 [9])	binding signal (MSX2)	binding signal (VAX1 [10])	binding signal (HOXA7 [11])	binding signal (ALX1 [12])	binding signal (HOXA4 [13])	binding signal (PRRX1 [14])	binding signal (VAX1 [15])	binding signal (HOXB6 [16])	binding signal (NKX2-5)
ATTAATTG	12.2 upbm affinity estimate (log intensity, higher = more binding, comparable within an allelic series)	10.7 upbm affinity estimate (log intensity, higher = more binding, comparable within an allelic series)	12 upbm affinity estimate (log intensity, higher = more binding, comparable within an allelic series)	14.2 upbm affinity estimate (log intensity, higher = more binding, comparable within an allelic series)	11.4 upbm affinity estimate (log intensity, higher = more binding, comparable within an allelic series)	10.1 upbm affinity estimate (log intensity, higher = more binding, comparable within an allelic series)	13.8 upbm affinity estimate (log intensity, higher = more binding, comparable within an allelic series)	13.3 upbm affinity estimate (log intensity, higher = more binding, comparable within an allelic series)	12.1 upbm affinity estimate (log intensity, higher = more binding, comparable within an allelic series)	11.7 upbm affinity estimate (log intensity, higher = more binding, comparable within an allelic series)	14 upbm affinity estimate (log intensity, higher = more binding, comparable within an allelic series)	14 upbm affinity estimate (log intensity, higher = more binding, comparable within an allelic series)	12.9 upbm affinity estimate (log intensity, higher = more binding, comparable within an allelic series)	8.87 upbm affinity estimate (log intensity, higher = more binding, comparable within an allelic series)	12.6 upbm affinity estimate (log intensity, higher = more binding, comparable within an allelic series)	11.8 upbm affinity estimate (log intensity, higher = more binding, comparable within an allelic series)	13.4 upbm affinity estimate (log intensity, higher = more binding, comparable within an allelic series)	12.9 upbm affinity estimate (log intensity, higher = more binding, comparable within an allelic series)	12.3 upbm affinity estimate (log intensity, higher = more binding, comparable within an allelic series)	–
ATTAATTA	12.8 upbm affinity estimate (log intensity, higher = more binding, comparable within an allelic series)	11.1 upbm affinity estimate (log intensity, higher = more binding, comparable within an allelic series)	12.6 upbm affinity estimate (log intensity, higher = more binding, comparable within an allelic series)	14.7 upbm affinity estimate (log intensity, higher = more binding, comparable within an allelic series)	12.2 upbm affinity estimate (log intensity, higher = more binding, comparable within an allelic series)	10.4 upbm affinity estimate (log intensity, higher = more binding, comparable within an allelic series)	14.6 upbm affinity estimate (log intensity, higher = more binding, comparable within an allelic series)	14 upbm affinity estimate (log intensity, higher = more binding, comparable within an allelic series)	12.5 upbm affinity estimate (log intensity, higher = more binding, comparable within an allelic series)	12.1 upbm affinity estimate (log intensity, higher = more binding, comparable within an allelic series)	14.4 upbm affinity estimate (log intensity, higher = more binding, comparable within an allelic series)	14.2 upbm affinity estimate (log intensity, higher = more binding, comparable within an allelic series)	13.9 upbm affinity estimate (log intensity, higher = more binding, comparable within an allelic series)	9.01 upbm affinity estimate (log intensity, higher = more binding, comparable within an allelic series)	13.2 upbm affinity estimate (log intensity, higher = more binding, comparable within an allelic series)	13.1 upbm affinity estimate (log intensity, higher = more binding, comparable within an allelic series)	13.8 upbm affinity estimate (log intensity, higher = more binding, comparable within an allelic series)	13.8 upbm affinity estimate (log intensity, higher = more binding, comparable within an allelic series)	12.8 upbm affinity estimate (log intensity, higher = more binding, comparable within an allelic series)	–
AGTGCCTA	–	–	–	–	–	–	–	–	–	–	–	–	–	–	–	–	–	–	–	11.1 upbm affinity estimate (log intensity, higher = more binding, comparable within an allelic series)
ATAATTAT	11.9 upbm affinity estimate (log intensity, higher = more binding, comparable within an allelic series)	10.9 upbm affinity estimate (log intensity, higher = more binding, comparable within an allelic series)	12 upbm affinity estimate (log intensity, higher = more binding, comparable within an allelic series)	14.2 upbm affinity estimate (log intensity, higher = more binding, comparable within an allelic series)	11.7 upbm affinity estimate (log intensity, higher = more binding, comparable within an allelic series)	10.3 upbm affinity estimate (log intensity, higher = more binding, comparable within an allelic series)	13.7 upbm affinity estimate (log intensity, higher = more binding, comparable within an allelic series)	13.6 upbm affinity estimate (log intensity, higher = more binding, comparable within an allelic series)	11.9 upbm affinity estimate (log intensity, higher = more binding, comparable within an allelic series)	11.6 upbm affinity estimate (log intensity, higher = more binding, comparable within an allelic series)	14.3 upbm affinity estimate (log intensity, higher = more binding, comparable within an allelic series)	14 upbm affinity estimate (log intensity, higher = more binding, comparable within an allelic series)	13.3 upbm affinity estimate (log intensity, higher = more binding, comparable within an allelic series)	9.06 upbm affinity estimate (log intensity, higher = more binding, comparable within an allelic series)	12.5 upbm affinity estimate (log intensity, higher = more binding, comparable within an allelic series)	12.1 upbm affinity estimate (log intensity, higher = more binding, comparable within an allelic series)	13.6 upbm affinity estimate (log intensity, higher = more binding, comparable within an allelic series)	13.3 upbm affinity estimate (log intensity, higher = more binding, comparable within an allelic series)	12.4 upbm affinity estimate (log intensity, higher = more binding, comparable within an allelic series)	–
AACAATTA	11.7 upbm affinity estimate (log intensity, higher = more binding, comparable within an allelic series)	10.6 upbm affinity estimate (log intensity, higher = more binding, comparable within an allelic series)	11.2 upbm affinity estimate (log intensity, higher = more binding, comparable within an allelic series)	13.6 upbm affinity estimate (log intensity, higher = more binding, comparable within an allelic series)	11.1 upbm affinity estimate (log intensity, higher = more binding, comparable within an allelic series)	10 upbm affinity estimate (log intensity, higher = more binding, comparable within an allelic series)	12.8 upbm affinity estimate (log intensity, higher = more binding, comparable within an allelic series)	–	–	–	13.6 upbm affinity estimate (log intensity, higher = more binding, comparable within an allelic series)	13.9 upbm affinity estimate (log intensity, higher = more binding, comparable within an allelic series)	–	8.96 upbm affinity estimate (log intensity, higher = more binding, comparable within an allelic series)	–	11.3 upbm affinity estimate (log intensity, higher = more binding, comparable within an allelic series)	–	–	–	–
AATTAGTC	–	–	–	–	–	–	12.8 upbm affinity estimate (log intensity, higher = more binding, comparable within an allelic series)	–	11.5 upbm affinity estimate (log intensity, higher = more binding, comparable within an allelic series)	11.1 upbm affinity estimate (log intensity, higher = more binding, comparable within an allelic series)	–	13.5 upbm affinity estimate (log intensity, higher = more binding, comparable within an allelic series)	–	–	12.1 upbm affinity estimate (log intensity, higher = more binding, comparable within an allelic series)	–	–	12.3 upbm affinity estimate (log intensity, higher = more binding, comparable within an allelic series)	–	–
